Source: PubChem (The Scripps Research Institute Molecular Screening Center)
An excerpt weighted towards active compounds, which were near 4.8% of everything screened.
hgDAF-12 ag – hgDAF-12 agonism, primary luciferase screen; activation, % at 6.8 µM; HEK293 GAL4-hgDAF12 UAS-luciferase reporter, agonist luminescence; normalized to butyrate control; actives 1.8% (n = 370,000); AID 687014;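 active = activation above a cutoff set at the mean of all screened compounds plus 3 SD, cut at about 10% in these data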
ssDAF-12 act – activators of S. stercoralis DAF-12 nuclear receptor; AID 652126; activation, % at 6.8 µM; actives 1% (n = 370,000); HEK293 ssDAF-12/GRIP1 lit1-tk-luc reporter, luminescence; % of 3 µM dafachronic acid response;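 active = activation above the mean over all tested compounds plus 3 SD, cut at about 0.9% in these data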
DAX1 inh-1 – inhibitors of human orphan nuclear receptor DAX1 (NR0B1); HEK293 Gal4-DAX1 luciferase reporter, luminescence; inhibition, % at 6.75 µM; actives 0.99% (n = 340,000);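 active = inhibition above the mean over all tested compounds plus 3 SD, cut at about 4.2% in these data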;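 also: inhibition shows as a rise in luminescence from relieved DAX1 repression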
SMARCA2 act – increases SMARCA2 function in MMTV reporter cells | activation, % at 9.1 µM | actives 1% (n = 370,000) | MG213 cells, MMTV-luciferase reporter, dexamethasone, overnight; in the data active = activation above about 7.8%
hcDAF-12 act – activators of H. contortus DAF-12 nuclear receptor; activation, % at 6.8 µM; AID 652067; actives 1.4% (n = 370,000); HEK293 hcDAF-12 lit1-tk-luc reporter, luminescence; 0% DMSO, 100% Δ7-dafachronic acid;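 active = activation above the mean of all tested compounds plus 3 SD, cut at about 5.5% in these data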
DAX1 inh-2 – blocks DAX1 repression of SF-1 activated StAR promoter | actives 1.1% (n = 370,000) | inhibition, % at 6.8 µM | HEK293T StAR-luciferase reporter, SF-1/DAX-1 repression relief | AID 652010;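 active = inhibition above the mean over all tested compounds plus 3 SD, cut at about 3.6% in these data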;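 also: higher inhibition means more luminescence from relief of DAX-1 repression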
LXRb hcDAF ctr – activates human LXR-beta, counter-screen for hcDAF-12 agonists; shares compounds with hcDAF-12 act; HEK293 Gal4-LXR tk-luc reporter, luminescence, 24 h; normalized: DMSO 0%, positive control 100%; activation, % at 6.8 µM; 3,400 tested, under 10 active;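 active = mean percent activation of the reporter above a cutoff set as the average over tested compounds plus their standard deviation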
Target sequence (P55055 whole entry, looked up, the tested form may be a part): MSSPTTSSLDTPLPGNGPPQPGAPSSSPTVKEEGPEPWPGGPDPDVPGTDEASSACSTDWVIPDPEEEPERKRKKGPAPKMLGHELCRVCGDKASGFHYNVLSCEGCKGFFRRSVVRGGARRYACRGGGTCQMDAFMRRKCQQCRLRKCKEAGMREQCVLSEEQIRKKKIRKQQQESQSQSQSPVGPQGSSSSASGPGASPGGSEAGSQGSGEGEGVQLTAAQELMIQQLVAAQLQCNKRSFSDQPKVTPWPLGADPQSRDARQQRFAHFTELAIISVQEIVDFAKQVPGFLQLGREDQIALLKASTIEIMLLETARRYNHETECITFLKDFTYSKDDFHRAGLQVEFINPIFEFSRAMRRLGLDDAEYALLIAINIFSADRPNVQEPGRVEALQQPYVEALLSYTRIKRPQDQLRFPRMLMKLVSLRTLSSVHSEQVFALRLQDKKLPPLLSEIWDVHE
hcDAF12 conf – hcDAF-12 agonism, confirmation assay | shares compounds with hcDAF-12 act | actives 61% (n = 3,400) | HEK293 hcDAF-12 lit1-tk-luc reporter, luminescence; % of Δ7-dafachronic acid response | activation, % at 6.8 µM;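 active = mean activation across triplicate tests above the threshold derived from the earlier primary screen, cut at about 5.5% in these data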
Hits are given with their value; - = inactive; . = not tested or not shown.

SMILES | hgDAF-12 ag | ssDAF-12 act | DAX1 inh-1 | SMARCA2 act | hcDAF-12 act | DAX1 inh-2 | LXRb hcDAF ctr | hcDAF12 conf
Cn1nc(-c2ccccc2)c(C(=O)Nc2ccc(Cl)cc2)c1Cl | - | - | - | - | - | - | . | .
O=C1C(C=NCc2ccncc2)=C(O)c2ccccc21 | - | - | - | - | - | - | . | .
O=C(c1cc2ncccn2n1)N1CCc2c([nH]c3ccccc23)C1c1ccccc1F (stereo not given) | - | - | - | - | - | - | . | .
Cc1ccccc1CN1CCCCC(NC(=O)c2ccc(F)cc2)C1=O (stereo not given) | - | - | . | - | - | - | . | .
COc1ccccc1C(=O)Nc1ccc(N2CCCCC2)cc1 | 11 | 2.7 | - | - | 13 | - | - | 14
NC(=O)c1ccccc1NC(=O)/C=C/c1cccc(Cl)c1 | - | - | - | - | - | - | . | .
Cc1cc(C)cc(NC(=O)c2nnn(Cc3cc(C)ccc3C)c2N)c1 | . | . | - | . | . | . | . | .
Cn1c(=N)n(CC(=O)c2ccc(Br)s2)c2ccccc21 | 12 | 2.8 | - | - | 14 | - | - | 16
Cc1nc2ccccc2nc1SCC(=O)c1ccccc1 | - | - | - | - | 6.7 | - | - | -
CCN(CC)C(=O)Cn1cc(C(=O)C(=O)NCc2ccccn2)c2ccccc21 | - | - | - | - | - | - | . | .
COc1nc(NCCc2ccc(OC)c(OC)c2)nc(Nc2ccccc2)n1 | - | - | - | - | - | - | . | .
COc1ccc(NC(=O)N(C)C[C@@H]2Oc3cc(C#CCN(C)C)ccc3S(=O)(=O)N([C@H](C)CO)C[C@H]2C)cc1 | - | - | - | - | - | - | . | .
C[C@]1(CC/C(=C/CO)CO)[C@H](CO)CC[C@@]23COC(=O)C2=CCC[C@@H]31 | - | - | - | - | - | - | . | .
Nc1cc2[nH]c(=O)c3ccccc3c2cc1Br | - | 1.1 | - | - | 9.7 | 3.7 | - | 9.3
Clc1ccc(-c2cn3nc4c(nc3n2)CCCC4)cc1 | 12 | - | - | - | 8.1 | 4.2 | - | 7.5
COc1cc(CC(=O)N(c2ccccc2)c2nc(C)cs2)cc(OC)c1OC | - | - | - | - | - | - | . | .
Cn1c(=O)cc(OCC(=O)NCc2cccs2)c2ccccc21 | - | - | - | - | - | - | . | .
COC(=O)c1ccc(N=NNc2ccc(C(=O)OC)cc2)cc1 | - | - | - | - | 10 | - | - | 12
O=P1(O)C=C(c2ccccc2)OC(c2ccccc2)=C1 | - | 1.4 | - | - | 9.9 | - | - | 11
CN1C(=O)N(c2nnc(C(C)(C)C)s2)C(=O)C1c1ccccc1 (stereo not given) | - | - | - | - | - | - | . | .
Cc1nnc(SCC(=O)N2CCN(c3cccc(Cl)c3)CC2)n1C1CC1 | - | - | - | - | - | - | . | .
COc1ccc(O)c(-c2cc(-c3ccccc3Cl)[nH]n2)c1 | - | - | - | - | 7.5 | - | - | -
CCc1nnc(NC(=O)CC23CC4CC(CC(Br)(C4)C2)C3)s1 | - | - | - | - | - | - | . | .
O=C1CCCCC1CCc1ccncc1 (stereo not given) | - | - | - | - | - | - | . | .
Cc1ccc(N/N=C/c2ccc3c(c2)OCCO3)cc1Cl | - | - | - | - | 7.8 | - | - | 8.3
SMILES | hgDAF-12 ag | ssDAF-12 act | DAX1 inh-1 | SMARCA2 act | hcDAF-12 act | DAX1 inh-2 | LXRb hcDAF ctr | hcDAF12 conf
O=C(NC(=O)c1ccccc1)Nc1ccccn1 | - | - | - | - | - | - | . | .
Cc1ccc2c(c1)sc(=NC(=O)C1CC1)n2C | 13 | 1.7 | - | - | 8.7 | - | - | 14
CCOC(=O)c1[nH]c2ccc(Br)cc2c1NC(=O)CNC | - | - | - | - | 9.9 | - | - | -
Cc1ccc(NC(=O)CN(C)C(=O)COc2ncnc3ccc(Br)cc23)cc1 | - | - | - | - | - | - | . | .
CC(c1ccccc1C(=O)O)c1cc(F)cc2ccccc12 (stereo not given) | - | - | . | - | - | - | . | .
C(=N\n1c2ccccc2c2ccccc21)/c1ccccc1 | - | - | - | - | 10.4 | - | - | 5.9
O=C(Nc1nccs1)c1ccc(-c2ccccc2Cl)o1 | 12 | 2.4 | - | - | 6.7 | - | - | 6.2
Cn1c(Cl)c(C(=O)Nc2ccc(Cl)cc2)c2ccccc21 | - | - | - | - | 6.8 | - | - | 5.9
Cc1[nH]c2ccccc2c1/C=N/Nc1cccc(C(=O)O)c1 | 13 | 0.9 | - | - | 11 | - | - | 13
O=C1C(=C(O)c2ccccc2)C(=O)c2ccccc21 | - | 2.1 | - | - | 7.0 | - | - | -
N#CC(C#N)=Cc1cc2ccccc2nc1N1CCCCC1 | - | - | - | - | 7.1 | - | - | -
CCN(CCO)C(=O)CC1C(=O)NCCN1Cc1c(F)cccc1Cl (stereo not given) | - | - | - | - | 11 | - | - | -
O=C1CC(c2ccco2)Sc2nc3ccccc3n21 (stereo not given) | - | 2.8 | - | - | 9.8 | - | - | 10
CC(C)c1ccc2c(c1)[C@H]1OCC[C@H]1[C@@H](c1cccs1)N2 | - | - | - | - | 14 | - | - | -
NC(=O)CCC(NC(=S)Nc1ccccc1)C(=O)O (stereo not given) | - | - | - | - | - | - | . | .
O=C(CSc1ccc2ccccc2n1)c1ccccc1 | - | 1.4 | - | - | 9.3 | - | - | 8.2
COCCNC(=O)C(c1ccc(F)cc1)N(C(=O)CCC(=O)Nc1ccccn1)C1CCCCC1 (stereo not given) | - | - | - | - | - | - | . | .
Cc1ccsc1C(=O)N1CCC1(C)C(=O)NCC(C)(C)C (stereo not given) | - | - | . | - | - | - | . | .
O=C1/C(=C/Nc2cccc([N+](=O)[O-])c2)CCc2ccccc21 | 16 | - | - | - | 8.1 | - | - | 5.8
Cc1cc2nc(/N=C(\N)NC(=O)N3c4ccccc4Sc4ccccc43)nc(C)c2cc1C | - | - | - | - | - | - | . | .
COc1ccc(CNC(=O)c2noc(C)c2[N+](=O)[O-])cc1 | - | - | - | - | - | - | . | .
CC(C)c1ccc(NC(=O)[C@@H]2CCC(=O)N2C2OC(=O)c3ccccc32)cc1 (stereo not given in full) | - | - | - | - | 7.4 | - | - | -
COC(=O)c1cc2c(s1)-c1ccc(OC)cc1CC2 | - | - | 7.7 | - | 7.1 | - | - | -
CCCC(=O)N1CCC1(C)C(=O)Nc1ccccc1-c1ccccc1 (stereo not given) | - | - | . | - | - | - | . | .
Cc1cc(NC(=O)c2cc(-c3ccccc3C)nc3ccccc23)no1 | - | - | - | - | - | - | . | .
